# Test results reported in PubChem BioAssay (NCATS).
# Where “and” joins values, the source holds several entries; their conditions need not be identical. Equal values may be shown once. Inconclusive results are not listed. Calls of active or inactive are those of the source. Calls follow the shape of the dose curve; as a rule, active = well fitted curve in the direction sought with a large enough effect; inconclusive = small, poorly fitted or top-dose-only effect, or another doubt; inactive = no such curve, though single readings can be large; an effect the other way counts as inactive or inconclusive.
# Key:
# [1] = Identifying Small Molecule Inhibitors of Pancreatic Cancer Stem Cells (SN12C, Spheroid) (AID 1259360); conditions: Potency: SN12C spheroid viability; also: potency is read from the fitted curve at half-maximal effect
# How it was run: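 Monolayer and spheroid cultures are compared. Spheroids form over 14 days in stem cell medium on hydrogel-coated low-attachment plates, then are exposed to compound for 48 h before CellTiter-Glo luminescence.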
# [2] = Identifying Small Molecule Inhibitors of Pancreatic Cancer Stem Cells (A278, Adherent) (AID 1259361);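 also: viability read after 48 h compound exposure; nearly all actives have a fitted effect of over 35% in size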
# How it was run: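 Endpoint: ATP-based luminescence, 48 h drug exposure. Bortezomib at 9.2 uM final as full-kill control; DMSO vehicle as negative control; activity normalized between vehicle and cell-free wells.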
# [3] = Identifying Small Molecule Inhibitors of Pancreatic Cancer Stem Cells (Panc1, Adherent) (AID 1259362); conditions: Potency: viability; also: potency is read from the fitted curve at half-maximal effect
# How it was run: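 Luminescent ATP readout (CellTiter-Glo) quantifies surviving cells after a 48 h drug incubation. Normalization uses DMSO wells as no inhibition and media-only wells as full inhibition; bortezomib served as positive control.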
# [4] = P-glycoprotein substrates identified in KB-8-5-11 adenocarcinoma cell line, qHTS therapeutic library screen (AID 1346987); also: nearly all actives have a fitted effect of over 65% in size; also: potency is read from the fitted curve at half-maximal effect
# How it was run: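 KB-8-5-11: colchicine-selected sub-line of KB-3-1 over-expressing P-gp; assay medium lacked colchicine. 72 h drug exposure at 37 degree C, CellTiter-Glo.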
# [5] = qHTS of pediatric cancer cell lines to identify multiple opportunities for drug repurposing: Primary screen for TC32 cells (AID 1347089); also: nearly all actives have a fitted effect of over 60% in size; also: potency is read from the fitted curve at half-maximal effect
# How it was run: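 qHTS, TC32, 48 h drug treatment, CellTiter-Glo luminescence as a proxy for metabolically active cells; primary top concentration 46 µM (MIPE 11-pt, NPC 8-pt); confirmatory 11-pt.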
# [6] = qHTS of pediatric cancer cell lines to identify multiple opportunities for drug repurposing: Primary screen for DAOY cells (AID 1347090); also: nearly all actives have a fitted effect of over 55% in size; also: potency is read from the fitted curve at half-maximal effect
# How it was run: (§1)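 Viability measured as metabolically active cells via CellTiter-Glo luminescence following 48 hours of compound exposure, 11-point dilutions in confirmatory testing. 500-1,000 cells/well plated 5 hours before dosing; controls were DMSO and 2.3 µM bortezomib.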
# [7] = qHTS of pediatric cancer cell lines to identify multiple opportunities for drug repurposing: Primary screen for SJ-GBM2 cells (AID 1347091); also: potency is read from the fitted curve at half-maximal effect
# How it was run: as §1
# [8] = qHTS of pediatric cancer cell lines to identify multiple opportunities for drug repurposing: Primary screen for A673 cells (AID 1347092); also: nearly all actives have a fitted effect of over 45% in size; also: potency is read from the fitted curve at half-maximal effect
# How it was run: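 Luminescence from CellTiter-Glo, taken after 15 min at room temperature, served as the proxy for metabolically active cells following 48 h treatment. Both potency and efficacy were taken from curves fitted to the titration data.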
# [9] = qHTS of pediatric cancer cell lines to identify multiple opportunities for drug repurposing: Primary screen for SK-N-MC cells (AID 1347093); also: potency is read from the fitted curve at half-maximal effect
# How it was run: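 Metabolically active cells were quantified by ATP-dependent luminescence (CellTiter-Glo, 15 min at room temperature) following 48 h treatment. Cells had been plated at 500-1,000 per well and settled for 5 h beforehand.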
# [10] = qHTS of pediatric cancer cell lines to identify multiple opportunities for drug repurposing: Primary screen for BT-37 cells (AID 1347094); also: potency is read from the fitted curve at half-maximal effect
# How it was run: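 Primary screen of approved and investigational compounds on cells in growth media at 37 degrees C, 5% CO2. MIPE set at 11-point and NPC set at 8-point dilutions; viability scored by ATP-based luminescence at 48 hours.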
# [11] = NS1 protein of Zika virus - qHTS assay to identify small molecule inhibitors in human HEK 293 cells (AID 1347053); also: nearly all actives have a fitted effect of over 55% in size; also: potency is read from the fitted curve at half-maximal effect
# How it was run: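 HEK 293; 20 h pre-culture, 37 C/5% CO2; cpd 1 h pre-infection; ZIKV MR766, MOI = 0.5, 24 h, 37 C; TR-FRET NS1 readout (two anti-NS1 Abs); norm. to no-virus vs infected.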
# [12] = P-glycoprotein substrates identified in KB-3-1 adenocarcinoma cell line, qHTS therapeutic library screen (AID 1346986); also: nearly all actives have a fitted effect of over 60% in size;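 also: potency is read from the fitted curve at half-maximal effect; potency is for cytotoxicity meaning loss of cell viability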
# How it was run: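 Compounds were tested in dose-response against KB-3-1 and KB-8-5-11 cells at 37 degree C for 72 h, and viability was measured by luminescence. AC50 values came from curve fitting with class-based activity calls.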
Compound,Potency [1],IC50 (viability decrease) [2],Potency [3],Potency [4],Potency [5],Potency [6],Potency [7],Potency [8],Potency [9],Potency [10],Potency [11],Potency [12]
Cc1cnc(Nc2ccc(F)cc2Cl)nc1-c1c[nH]c(C(=O)N[C@H](CO)c2cccc(Cl)c2)c1,23.5 µM (active),11.8 µM (active),18.7 µM (active),23.5 µM (active),inactive,7.43 µM (active),0.264 µM (active),0.0372 µM (active),2.35 µM (active),0.485 µM (active),,
COc1ccc(CC2SC(=O)NC2=O)cc1C(=O)NCc1ccc(C(F)(F)F)cc1 (configuration not stated),inactive,inactive,,inactive,,inactive,inactive,inactive,,inactive,inactive,
CN(c1ncccc1CNc1nc(Nc2ccc3c(c2)CC(=O)N3)ncc1C(F)(F)F)S(C)(=O)=O,20.9 µM (active),2.96 µM (active),,,13.1 µM (active),18.7 µM (active),3.32 µM (active),4.69 µM (active),2.96 µM (active),9.68 µM (active),11.8 µM (active),5.17 µM (active)
CN1CCC(CNc2ccc3ncc(-c4cccc(OC(F)(F)F)c4)n3n2)CC1,23.5 µM (active),18.7 µM (active),,13.2 µM (active) and 18.4 µM (active),inactive,,16.6 µM (active),14.8 µM (active),4.18 µM (active),21.7 µM (active),16.6 µM (active),20.6 µM (active)
Cc1ccc(-c2ncn(-c3ccc(Nc4nccc(-c5cccc(N6CCOCC6)c5)n4)cc3)n2)cn1,0.059 µM (active),0.0743 µM (active),0.0743 µM (active),1.05 µM (active),0.33 µM (active),0.187 µM (active),0.105 µM (active),0.0935 µM (active),0.0662 µM (active),0.122 µM (active),3.72 µM (active),
C=C1C(=CC=C2CCC[C@]3(C)[C@@H]([C@H](C)C=C[C@H](C)C(C)C)CC[C@@H]23)C[C@@H](O)C[C@@H]1O,inactive,,26.4 µM (active),inactive,11.7 µM (active),1.87 µM (active),0.743 µM (active),0.469 µM (active),0.469 µM (active),0.968 µM (active),inactive,inactive
CC1(C)CCC(c2ccc(Cl)cc2)=C(CN2CCN(c3ccc(C(=O)NS(=O)(=O)c4ccc(N[C@H](CCN5CCOCC5)CSc5ccccc5)c(S(=O)(=O)C(F)(F)F)c4)cc3)CC2)C1,16.6 µM (active),23.5 µM (active),,inactive,inactive,,0.0235 µM (active),4.69 µM (active),0.0118 µM (active),13.7 µM (active),inactive,
O=C(NCCS(=O)(=O)c1ccc(C(F)(F)F)cn1)c1ccc(Cl)cc1,inactive,inactive,,,inactive,,inactive,inactive,,inactive,inactive,inactive
C1=CCOCc2cc(ccc2OCCN2CCCC2)Nc2nccc(n2)-c2cccc(c2)OCC1,inactive,2.09 µM (active),1.87 µM (active),3.32 µM (active),14.7 µM (active),14.8 µM (active),,2.35 µM (active),,12.2 µM (active),4.18 µM (active),
C[C@@]12O[C@@H](C[C@]1(O)CO)n1c3ccccc3c3c4c(c5c6ccccc6n2c5c31)CNC4=O,23.5 µM (active),1.66 µM (active),,2.35 µM (active) and 1.46 µM (active),1.86 µM (active),,0.235 µM (active),0.743 µM (active),0.0372 µM (active),4.85 µM (active),2.64 µM (active),0.206 µM (active)
CC=C1NC(=O)[C@H]2CSSCCC=C[C@H](CC(=O)N[C@H](C(C)C)C(=O)N2)OC(=O)[C@H](C(C)C)NC1=O,0.0053 µM (active),0.0053 µM (active),,8.33 µM (active),0.0587 µM (active),0.0296 µM (active),0.0148 µM (active),0.0118 µM (active),0.0105 µM (active),0.0109 µM (active),4.18 µM (active),
c1ccc2c(CCNc3ccc(Nc4ccncc4)cc3)c[nH]c2c1,23.5 µM (active),16.6 µM (active),,,,,5.9 µM (active),18.7 µM (active),1.87 µM (active),4.32 µM (active),8.33 µM (active),
c1cc(-c2cnn3cc(-c4ccc(OCCN5CCCCC5)cc4)cnc23)ccn1,inactive,26.4 µM (active),,2.35 µM (active) and 10.3 µM (active),,18.7 µM (active),16.6 µM (active),4.69 µM (active),9.35 µM (active),17.2 µM (active),,6.51 µM (active)
CCCCN1CCC(CNC(=O)c2c3n(c4ccccc24)CCCO3)CC1,inactive,inactive,inactive,,inactive,,,1.48 µM (active),4.69 µM (active),,,
CCC(=C(c1ccccc1)c1ccc(OCCN(C)C)cc1)c1ccccc1,18.7 µM (active),23.5 µM (active),,,inactive,inactive,,,,,,
